# Experimental data taken from the supplement of paper PMC4166925.
# ± gives the standard deviation of the averaged measurements. Whole data set: some 33,000 sequences, median “E-score (dimensionless, -0.5 to 0.5)” near -0.046, cut for the highest 2% near 0.36. This excerpt belongs to a sample that is enriched for the highest values.
# System: T1, SpTbr T-box DNA-binding domain (GST fusion)
# T1 sequence: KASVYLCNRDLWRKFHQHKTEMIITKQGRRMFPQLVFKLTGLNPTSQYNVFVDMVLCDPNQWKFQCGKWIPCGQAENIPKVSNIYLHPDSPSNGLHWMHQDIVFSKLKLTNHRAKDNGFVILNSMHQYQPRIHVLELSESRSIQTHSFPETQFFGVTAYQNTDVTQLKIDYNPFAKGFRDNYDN
# Assay: PBM E-score of 8-mer (E-score (dimensionless, -0.5 to 0.5)); Tbr is Tbrain of the sea star Patiria miniata (Pm) or the sea urchin Strongylocentrotus purpuratus (Sp); higher = stronger binding preference
# Settings: the construct has about 5 more residues each side
# Procedure, shortened: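 GST-fused Tbr T-box DNA-binding domains (the whole T-box plus about five flanking residues) were expressed in BL21 E. coli at 20 °C and purified by glutathione affinity chromatography. Universal Agilent oligonucleotide arrays were made double-stranded by primer extension, incubated with 200 nM protein in PBS (pH 7.5), then scanned and quantified. Every ungapped 8-mer was scored from probe intensities. The Universal PBM Analysis Suite gave each word an enrichment E-score, averaged over duplicate arrays.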
row,Sequence,PBM E-score of 8-mer
1,CTTTCACA,0.44384 ± 0.0002
2,GAGTGCAA,0.0398 ± 0.012
3,ATGTTAGA,-0.136 ± 0.095
4,CCCTTGCG,-0.0683 ± 0.034
5,CAAGTGGG,0.265 ± 0.022
6,CGCAATTC,0.169 ± 0.0051
7,AGGTAGCA,0.0725 ± 0.016
8,AGTTAACG,0.127 ± 0.006
9,CCGCGAGA,0.224 ± 0.037
10,ACGTGTTG,0.367 ± 0.00092
11,ACTAACAG,0.1931 ± 0.00053
12,CACACCTG,0.479 ± 0.0072
13,GGGCGTAA,0.131 ± 0.047
14,ACCGACAT,-0.042 ± 0.038
15,AAGTGTCG,0.425
16,AAACCTCT,-0.292 ± 0.061
17,GCTTCAAA,0.0158 ± 0.019
18,CCACCTCA,0.172 ± 0.067
19,TCATTTAA,-0.193 ± 0.036
20,ACCCCTCT,-0.063 ± 0.085
21,ATGTCACA,0.3087 ± 0.00058
22,CAAGCTAC,-0.147 ± 0.014
23,ATGATAAC,0.092 ± 0.059
24,AGTGCCAC,0.25 ± 0.013
25,AAGCAAGG,-0.0863 ± 0.017

row,Sequence,PBM E-score of 8-mer
1,AGACCTTC,-0.26 ± 0.016
2,AAAGGTCC,0.0265 ± 0.0014
3,AAGGAGAT,-0.0983 ± 0.019
4,GGAGGGTA,-0.0485 ± 0.045
5,CATCGCAG,0.109 ± 0.046
6,AAGTGACA,0.427 ± 0.013
7,GCAGGTCA,0.036 ± 0.077
8,CCTACTAA,-0.0157 ± 0.06
9,AGTCGACA,0.179 ± 0.051
10,GCACCTCA,0.343 ± 0.02
11,CGGGTGTC,0.3608 ± 0.0021
12,CGCGAAGA,0.371 ± 0.01
13,CAGGTGAA,0.199 ± 0.031
14,CCGCGAAC,0.338 ± 0.0083
15,AGTCACGC,0.3794 ± 0.0033
16,GACGTGCA,0.0705 ± 0.07
17,GACCAGTC,-0.333 ± 0.075
18,AACACACC,0.326 ± 0.0067
19,CACCGATC,0.154 ± 0.014
20,AGACTCTC,-0.0738 ± 0.045
21,TCGCGAAA,0.403 ± 0.026
22,CCACACCA,0.314 ± 0.057
23,CTCGGGTC,-0.0239 ± 0.0073
24,CGCAAGAC,0.07366 ± 4.2e-05
25,AGTGACAG,0.3301 ± 0.0022

row,Sequence,PBM E-score of 8-mer
1,AAGGGTAA,-0.088 ± 0.0016
2,CCACCTTC,0.2634 ± 0.0018
3,AGGCAGAT,-0.0669 ± 0.075
4,ACACTTCT,0.383 ± 0.035
5,ACAGGTGG,0.316 ± 0.026
6,AGTCACAG,0.0674 ± 0.028
7,CGGTGGCA,0.186 ± 0.053
8,CTTGACGC,0.324 ± 0.011
9,AACAATTA,0.0621 ± 0.089
10,CTGGGACC,-0.174 ± 0.015
11,AACACCGG,0.118 ± 0.015
12,ATGTTATA,-0.0933 ± 0.013
13,GACACGTC,0.333 ± 0.0087
14,ACGTCCTA,-0.17 ± 0.032
15,ATCGACAC,0.389 ± 0.013
16,ACCGTCCG,-0.0723 ± 0.023
17,CGCGTGAA,0.4208 ± 0.0018
18,AATGAGGA,-0.334 ± 0.058
19,ATGCCCAT,-0.184 ± 0.01
20,AACTGTTA,0.284 ± 0.03
21,GTTGACCA,0.142 ± 0.036
22,GGTCTCAA,-0.0536 ± 0.098
23,AAAAAAGT,-0.074 ± 0.11
24,GACCAAAA,-0.133 ± 0.0068
25,CCACCTGG,0.186 ± 0.029

row,Sequence,PBM E-score of 8-mer
1,ATGTGTGA,0.4838 ± 0.001
2,CCAAGAGC,-0.28 ± 0.06
3,ACTGTGAC,0.237 ± 0.023
4,ACAGGTGA,0.373 ± 0.0074
5,CGTCACAC,0.43 ± 0.011
6,ATCTGGCG,0.0377 ± 0.0091
7,CCTCATAA,-0.0692 ± 0.021
8,ATTCACCG,0.0187 ± 0.041
9,GGTGCATA,0.0222 ± 0.011
10,CAGGTGTA,0.358 ± 0.0037
11,CTGTGTGA,0.341 ± 0.0081
12,CCTCGCGA,0.306 ± 0.0057
13,ATGCGAAC,0.154 ± 0.017
14,GATAGCCC,-0.217 ± 0.0042
15,CTTGCCAA,0.153 ± 0.021
16,GAGAATAC,-0.0812 ± 0.016
17,ACTGCGAA,0.332 ± 0.018
18,CAGGGATC,-0.17 ± 0.046
19,AAGTGGGG,0.177 ± 0.0055
20,AAACTACA,0.014 ± 0.14
21,CCATAAGG,-0.0717 ± 0.0012
22,AATCTCAT,-0.0127 ± 0.017
23,CGAAATCG,0.2456 ± 0.0015
24,ACACATAA,0.269 ± 0.016
25,AAGGTCAC,0.164 ± 0.036

row,Sequence,PBM E-score of 8-mer
1,ACCTCACC,0.224 ± 0.017
2,AACTCTTG,-0.0545 ± 0.035
3,AACCTGTC,0.248 ± 0.011
4,CACCTCCA,0.3876 ± 0.00048
5,GCAAACCC,-0.0464 ± 0.01
6,GACCTTAA,-0.188 ± 0.0048
7,AGCAGGTA,-0.132 ± 0.031
8,AGCCAGAA,-0.268 ± 0.024
9,AACAGAGT,-0.0053 ± 0.1
10,ACATGGGG,-0.06449 ± 0.00059
11,AAGCGTTG,0.192 ± 0.056
12,GGGTGCTA,0.397 ± 0.0085
13,AATGCGAT,0.0396 ± 0.031
14,CACTCAAG,0.106 ± 0.095
15,CACACCGA,0.291 ± 0.036
16,ATTACACC,0.358 ± 0.057
17,TGTGGTAA,0.133 ± 0.02
18,GACAATGA,0.176 ± 0.0013
19,GCGGGTGA,0.261 ± 0.03
20,CGCGTCAC,0.277 ± 0.039
21,AAGCGCGG,0.136 ± 0.063
22,AACGCCTC,0.35 ± 0.0088
23,AGGTGACG,0.453 ± 0.0078
24,GGTTGACA,0.382 ± 0.017
25,CCTGACCC,-0.133 ± 0.084

row,Sequence,PBM E-score of 8-mer
1,CTCACATA,0.157 ± 0.034
2,GGTCACAC,0.46 ± 0.013
3,GCACCCGC,0.305 ± 0.035
4,CGCTTTAA,-0.169 ± 0.035
5,GCCAGCGA,0.164 ± 0.098
6,AGGTGCCG,0.421 ± 0.0055
7,ATGTGGGA,0.234 ± 0.041
8,CCTGTTAA,0.168 ± 0.067
9,CAACCTAG,-0.0248 ± 0.069
10,ATGCGTGA,0.374 ± 0.0053
11,GGTGTAGA,0.35 ± 0.009
12,CCGAAATC,-0.048 ± 0.0049
13,ATGACCTA,-0.132 ± 0.046
14,AGAGTGAT,0.231 ± 0.039
15,AAAAGGTA,-0.207 ± 0.011
16,TACCTCCA,-0.0368 ± 0.093
17,TGCGAACA,0.419 ± 0.015
18,CAGTGACA,0.329 ± 0.0062
19,ACGACACC,0.419 ± 0.02
20,AATCGCAC,0.4074 ± 0.00091
21,GAGTGCCA,0.20475 ± 0.00018
22,ATTGTCGC,0.263 ± 0.028
23,CAGGTCGC,0.225 ± 0.038
24,ACGCTGAG,-0.115 ± 0.075
25,CGGCGTGA,0.33 ± 0.047

row,Sequence,PBM E-score of 8-mer
1,AGCAGATA,-0.195 ± 0.043
2,CCAGCTTC,-0.142 ± 0.058
3,GTTGACGA,0.279 ± 0.0033
4,CCGTTCAG,-0.113 ± 0.032
5,ATTCACTG,0.0169 ± 0.045
6,CAGTGTTA,0.31 ± 0.028
7,CTAGCACC,0.415 ± 0.014
8,ATGAGAAA,-0.221 ± 0.031
9,ACACCATC,0.3674 ± 0.0022
10,GAGGATGC,-0.0317 ± 0.049
11,CCACACTA,0.279 ± 0.029
12,ACGGACAT,-0.0905 ± 0.036
13,AATCTGAT,-0.25 ± 0.015
14,ACCCTTGA,-0.0396 ± 0.029
15,CATTCACC,-0.0478 ± 0.011
16,GGAGTCAA,-0.0304 ± 0.04
17,GACTGTGC,-0.124 ± 0.033
18,ACCTGCCT,0.00297 ± 0.084
19,GAGGTGGC,0.3855 ± 0.0037
20,AGCTAGCG,0.0935 ± 0.042
21,CGATGTGA,0.183 ± 0.017
22,TAGTGACA,0.417 ± 0.011
23,AAACCTGT,0.0331 ± 0.12
24,ATGCGAGA,0.172 ± 0.017
25,CTCGCAAG,0.204 ± 0.032

row,Sequence,PBM E-score of 8-mer
1,AGACACCT,0.4345 ± 0.003
2,AGGCGACA,0.37 ± 0.013
3,CGAGGTCA,0.0539 ± 0.041
4,ATAACTCC,-0.147 ± 0.029
5,CTCAACAC,0.269 ± 0.022
6,GACCTCTC,-0.153 ± 0.016
7,AAGACCTT,-0.259 ± 0.0063
8,GTCGTCAC,0.337 ± 0.025
9,CCACACCC,0.414 ± 0.024
10,GTTGTGAA,0.4 ± 0.015
11,CAGAGCGC,-0.00751 ± 0.044
12,GTGACAAC,0.4467 ± 0.0025
13,AACTTGTC,0.355 ± 0.03
14,GAGATTGC,0.116 ± 0.014
15,GAGTGTAC,-0.0659 ± 0.019
16,CACAGTTA,0.147 ± 0.022
17,CTCGCGCC,0.412 ± 0.031
18,TACGTGAA,0.0338 ± 0.073
19,GTCGCAGA,-0.0708 ± 0.1
20,ACTCACAC,0.469 ± 0.0082
21,GGGTGTAC,-0.0335 ± 0.078
22,GGGCGCGA,0.422 ± 0.031
23,ATATGTTG,-0.00329 ± 0.071
24,AGTGCCAA,0.359 ± 0.0081
25,CTGTCATA,0.122 ± 0.036

row,Sequence,PBM E-score of 8-mer
1,ACAGAGAC,-0.0676 ± 0.02
2,CGTGTCAG,0.25651 ± 0.00017
3,CGCGCCTA,0.356 ± 0.037
4,ACAGTGTA,0.0565 ± 0.017
5,ACACAGAA,-0.134 ± 0.016
6,AGGGGTGG,0.147 ± 0.069
7,CACCTTTA,0.414 ± 0.0042
8,CCCTAACC,-0.113 ± 0.029
9,AGGGCGTG,0.281 ± 0.01
10,AAACACCC,0.1718 ± 0.0003
11,CGTGTGAG,0.4011 ± 0.0033
12,GGTGACTA,0.196 ± 0.039
13,ACACGTCG,0.372 ± 0.0071
14,GCACCTGC,0.388 ± 0.024
15,CGCACCAA,0.2705 ± 0.0014
16,ACACTTGA,0.347 ± 0.0096
17,CGTCAAAG,0.228 ± 0.028
18,ATCAGTGG,-0.149 ± 0.015
19,AACGCCTA,0.298 ± 0.038
